Test results as given in PubChem BioAssay (NCATS).
Records with an inconclusive call do not appear. Active and inactive are the calls of the source. Calls come from the whole dose curve; as a rule, active = well fitted activation curve with a large enough effect; inconclusive = small, poorly fitted or top-dose-only effect; inactive = no such curve, though single readings can be large or run the other way.

biological target: Rap guanine nucleotide exchange factor 3 (Homo sapiens) (UniProt O95398); assay: Confirmatory qHTS for agonist of cAMP-regulated guanine nucleotide exchange factor 3 (EPAC1) (AID 1645881); conditions: EPAC1 Rap1B BODIPY-GDP exchange fluorescence; series mostly up to 154 µM;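 note: EPAC1 catalysed release of BODIPY-GDP from Rap1B seen as fluorescence loss; 100% = effect of cAMP agonist control; nearly all actives have a fitted effect of over 75% in size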
Sequence (O95398 whole entry, looked up): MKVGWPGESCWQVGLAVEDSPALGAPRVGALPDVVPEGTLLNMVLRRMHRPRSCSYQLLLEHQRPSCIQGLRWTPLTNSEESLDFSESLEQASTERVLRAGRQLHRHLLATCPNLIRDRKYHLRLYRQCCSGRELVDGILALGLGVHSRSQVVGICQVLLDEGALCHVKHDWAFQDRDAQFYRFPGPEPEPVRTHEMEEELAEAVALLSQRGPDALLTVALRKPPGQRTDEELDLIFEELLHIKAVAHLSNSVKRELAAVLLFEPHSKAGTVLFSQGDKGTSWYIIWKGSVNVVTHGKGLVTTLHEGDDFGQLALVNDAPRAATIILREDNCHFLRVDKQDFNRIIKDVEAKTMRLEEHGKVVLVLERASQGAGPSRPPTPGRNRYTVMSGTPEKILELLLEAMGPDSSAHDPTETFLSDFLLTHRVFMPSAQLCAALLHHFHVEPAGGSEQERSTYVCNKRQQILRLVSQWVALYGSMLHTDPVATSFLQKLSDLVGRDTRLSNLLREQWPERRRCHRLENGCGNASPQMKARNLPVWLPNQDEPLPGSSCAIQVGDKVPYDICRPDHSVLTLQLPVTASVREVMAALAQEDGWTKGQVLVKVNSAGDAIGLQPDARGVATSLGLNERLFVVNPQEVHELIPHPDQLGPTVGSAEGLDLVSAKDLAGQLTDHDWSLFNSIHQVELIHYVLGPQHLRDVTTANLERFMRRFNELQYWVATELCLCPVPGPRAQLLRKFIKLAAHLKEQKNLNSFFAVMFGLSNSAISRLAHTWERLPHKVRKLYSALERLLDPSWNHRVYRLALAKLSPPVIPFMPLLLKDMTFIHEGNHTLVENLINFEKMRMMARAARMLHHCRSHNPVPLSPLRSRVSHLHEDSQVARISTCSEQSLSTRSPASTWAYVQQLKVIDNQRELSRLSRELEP

Potency, inactive:
COc1cccc(C(=O)Nc2cccc(C(=O)OCc3cc(=O)n4c(C)csc4n3)c2)c1, Cc1ccc(C)c(-c2ccc(=O)n(C(C)C(=O)Nc3ccccc3C(F)(F)F)n2)c1 (stereo not given), COc1ccc(/C=C2\C(=O)NC(=S)N2C(=O)c2ccc(F)cc2)cc1, Cc1ccc(CNc2nc(NCc3ccccc3)nc3ccsc23)c(C)c1, Cc1cc(SCC(=O)c2ccc(O)c(O)c2)n2nc(C)c(-c3ccccc3)c2n1, CCOc1ccccc1NC(=O)CN1C(=O)COc2ccc(S(=O)(=O)NC3CCCC3)cc21, Cc1ccccc1C(=O)Nc1cccc(C(=O)N/N=C/c2cc(Cl)cc([N+](=O)[O-])c2O)c1, Cc1ccc2[nH]cc(C(c3ccccc3)c3ccc(Cl)s3)c2c1 (stereo not given), CCc1nc2c(OCc3ccc(OC)cc3)cccn2c1N(C)C(=O)c1ccc(OC)cc1, COC(=O)C1(C)CC1(c1ccccc1)c1ccccc1 (stereo not given), COc1ccc(NC(=S)N(CCCN2CCOCC2)C(C)c2cc3cccc(OC)c3o2)cc1 (stereo not given), COc1ccc(OC)c(CNC(=O)CCCc2cn(C)c3ccccc23)c1, CCc1ccccc1OCC(=O)NCC1COc2ccccc2O1 (stereo not given), CC(=O)C(=Cc1ccc(Cl)cc1)C(=O)c1ccccc1, COc1ccc(NC(=O)CSc2nc(O)cc(=O)n2-c2ccc(OC)cc2)cc1, Cc1cc(C)cc(-n2ccnc2SCC(=O)Nc2ccc3c(c2)OCO3)c1, Cc1ccc(-n2c(CCC(=O)O)ccc2-c2cccs2)cc1Cl, COc1cc(C2CC(=O)Oc3cc(C)c(Br)c(C)c32)cc(OC)c1OC (stereo not given), CCOC(=O)c1ccc(NC(=S)NNC(=O)C2(C)CC2(Cl)Cl)cc1 (stereo not given), COc1ccc(C(=O)NC2(C(F)(F)F)NC(=O)N(CCCc3ccccc3)C2=O)c(OC)c1OC (stereo not given), C=CS(=O)(=O)N(Cc1ccccc1Br)[C@H](CO)CC(C)C, Clc1cccc(Cc2c(-c3ccco3)nc3ccc(Br)cn23)c1, CC(C)CCn1c(Oc2ccccc2Cl)nc2c1c(=O)n(C)c(=O)n2C, Fc1ccc(/C=C2\CCCC3=C2Nc2ncnn2C3c2ccc(F)cc2)cc1 (stereo not given), Cc1ccc(-c2cc(C(=O)Nc3ccc(S(=O)(=O)Nc4onc(C)c4C)cc3)c3ccccc3n2)cc1, CC(c1nc2ccccc2n1Cc1ccccc1)n1c(-c2cnccn2)nc2ccccc21 (stereo not given), Cc1ccc(C)c(Cn2c(CN(C)Cc3ccccc3)nc3c2c(=O)n(C)c(=O)n3C)c1, COc1ccc(OCc2nc3ccccc3n2Cc2ccc(C(C)(C)C)cc2)cc1, COn1c2c(c3c4nonc4ccc31)CCCC2, CC(C)C(CCNC(=O)CC(Cc1ccccc1)c1ccco1)c1ccco1 (stereo not given), O=C1C=C(Nc2cccc3cccnc23)c2ccccc2C1=O, O=C(COc1ccc(Cl)cc1)NC1=NN(c2ccccc2)C(=O)C1, Cc1ccc(NC(=O)CN2C(=O)S/C(=C\c3cccn3-c3cccc(C(=O)O)c3)C2=O)cc1C, CCc1ccc2c(c1)NC(=O)C2(C)Cc1ccc(F)cc1 (stereo not given), COc1ccc2c(c1)Cc1sc(NC(=O)c3ccccc3C)nc1-2, OC(CSc1ccccc1)CN1CCN(c2cccc(Cl)c2)CC1 (stereo not given), CS(=O)(=O)c1ccc(C(=O)OCc2nnc(-c3ccccc3)o2)cc1[N+](=O)[O-], O=C(/C=C/c1ccco1)Nc1nc(-c2ccccn2)cs1, O=S(=O)(NCC(c1cccnc1)N1CCN(c2ccccc2F)CC1)c1cccs1 (stereo not given), O=C(CSc1ccc2ccccc2c1)Nc1ccc(S(=O)(=O)Nc2nccs2)cc1

biological target: Rap guanine nucleotide exchange factor 4 (Homo sapiens) (UniProt Q8WZA2); assay: Confirmatory qHTS for agonist of cAMP-regulated guanine nucleotide exchange factor 4 (EPAC2) (AID 1645884); conditions: EPAC2 GEF activity, Rap1B-BODIPY-GDP fluorescence; series mostly up to 154 µM;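 note: nucleotide exchange releases bodipy-GDP from Rap1 and this lowers its fluorescence; % is set by controls: 0 for no effect and ±100 for the full control effect; nearly all actives have a fitted effect of over 65% in size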
Sequence (Q8WZA2 whole entry, looked up): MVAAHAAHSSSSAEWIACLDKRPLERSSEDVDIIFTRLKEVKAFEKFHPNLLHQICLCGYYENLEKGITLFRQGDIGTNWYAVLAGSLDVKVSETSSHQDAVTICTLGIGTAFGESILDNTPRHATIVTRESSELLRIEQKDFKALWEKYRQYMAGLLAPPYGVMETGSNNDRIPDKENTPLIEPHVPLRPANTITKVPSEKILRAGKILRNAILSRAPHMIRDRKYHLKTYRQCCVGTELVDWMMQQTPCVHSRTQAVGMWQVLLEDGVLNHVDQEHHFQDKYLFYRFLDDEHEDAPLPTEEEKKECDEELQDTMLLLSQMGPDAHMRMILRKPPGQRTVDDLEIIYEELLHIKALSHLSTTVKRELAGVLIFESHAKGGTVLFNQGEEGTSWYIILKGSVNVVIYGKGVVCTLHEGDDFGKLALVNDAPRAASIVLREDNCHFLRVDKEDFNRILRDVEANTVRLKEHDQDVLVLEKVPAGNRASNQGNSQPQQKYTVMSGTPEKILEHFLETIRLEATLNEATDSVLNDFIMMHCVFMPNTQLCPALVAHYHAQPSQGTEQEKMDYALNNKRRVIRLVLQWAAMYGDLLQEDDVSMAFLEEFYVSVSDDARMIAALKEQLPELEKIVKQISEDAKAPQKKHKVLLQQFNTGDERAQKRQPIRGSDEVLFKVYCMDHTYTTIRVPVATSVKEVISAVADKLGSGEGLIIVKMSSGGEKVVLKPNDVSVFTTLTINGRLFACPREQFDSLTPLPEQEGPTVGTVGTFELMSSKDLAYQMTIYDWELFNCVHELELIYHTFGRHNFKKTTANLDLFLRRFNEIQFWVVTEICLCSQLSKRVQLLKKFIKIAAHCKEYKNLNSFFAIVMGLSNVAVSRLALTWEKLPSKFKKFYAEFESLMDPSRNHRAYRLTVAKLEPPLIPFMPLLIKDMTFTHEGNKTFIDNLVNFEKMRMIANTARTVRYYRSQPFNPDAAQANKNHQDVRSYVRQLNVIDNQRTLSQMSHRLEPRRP

Potency, inactive:
COc1cccc(C(=O)Nc2cccc(C(=O)OCc3cc(=O)n4c(C)csc4n3)c2)c1, Cc1ccc(C)c(-c2ccc(=O)n(C(C)C(=O)Nc3ccccc3C(F)(F)F)n2)c1 (stereo not given), COc1ccc(/C=C2\C(=O)NC(=S)N2C(=O)c2ccc(F)cc2)cc1, Cc1ccc(CNc2nc(NCc3ccccc3)nc3ccsc23)c(C)c1, Cc1cc(SCC(=O)c2ccc(O)c(O)c2)n2nc(C)c(-c3ccccc3)c2n1, CCOc1ccccc1NC(=O)CN1C(=O)COc2ccc(S(=O)(=O)NC3CCCC3)cc21, Cc1ccccc1C(=O)Nc1cccc(C(=O)N/N=C/c2cc(Cl)cc([N+](=O)[O-])c2O)c1, Cc1ccc2[nH]cc(C(c3ccccc3)c3ccc(Cl)s3)c2c1 (stereo not given), CCc1nc2c(OCc3ccc(OC)cc3)cccn2c1N(C)C(=O)c1ccc(OC)cc1, COc1ccc(NC(=S)N(CCCN2CCOCC2)C(C)c2cc3cccc(OC)c3o2)cc1 (stereo not given), COc1ccc(OC)c(CNC(=O)CCCc2cn(C)c3ccccc23)c1, CCc1ccccc1OCC(=O)NCC1COc2ccccc2O1 (stereo not given), CC(=O)C(=Cc1ccc(Cl)cc1)C(=O)c1ccccc1, COc1ccc(NC(=O)CSc2nc(O)cc(=O)n2-c2ccc(OC)cc2)cc1, Cc1cc(C)cc(-n2ccnc2SCC(=O)Nc2ccc3c(c2)OCO3)c1, Cc1ccc(-n2c(CCC(=O)O)ccc2-c2cccs2)cc1Cl, CCOC(=O)c1ccc(NC(=S)NNC(=O)C2(C)CC2(Cl)Cl)cc1 (stereo not given), CC(C)CCn1c(Oc2ccccc2Cl)nc2c1c(=O)n(C)c(=O)n2C, CC(c1nc2ccccc2n1Cc1ccccc1)n1c(-c2cnccn2)nc2ccccc21 (stereo not given), Cc1ccc(C)c(Cn2c(CN(C)Cc3ccccc3)nc3c2c(=O)n(C)c(=O)n3C)c1, COc1ccc(OCc2nc3ccccc3n2Cc2ccc(C(C)(C)C)cc2)cc1, COn1c2c(c3c4nonc4ccc31)CCCC2, O=C1C=C(Nc2cccc3cccnc23)c2ccccc2C1=O, O=C(COc1ccc(Cl)cc1)NC1=NN(c2ccccc2)C(=O)C1, COc1ccc2c(c1)Cc1sc(NC(=O)c3ccccc3C)nc1-2, CS(=O)(=O)c1ccc(C(=O)OCc2nnc(-c3ccccc3)o2)cc1[N+](=O)[O-], O=C(/C=C/c1ccco1)Nc1nc(-c2ccccn2)cs1

activation, inactive:
COC(=O)C1(C)CC1(c1ccccc1)c1ccccc1 (stereo not given) 12.4% [at 17.1 µM, percent relative to cAMP agonist control], COc1cc(C2CC(=O)Oc3cc(C)c(Br)c(C)c32)cc(OC)c1OC (stereo not given) 16.3% [at 17.1 µM, percent relative to cAMP agonist control], COc1ccc(C(=O)NC2(C(F)(F)F)NC(=O)N(CCCc3ccccc3)C2=O)c(OC)c1OC (stereo not given) 12.9% [at 17.1 µM, percent relative to cAMP agonist control], C=CS(=O)(=O)N(Cc1ccccc1Br)[C@H](CO)CC(C)C 1.88% [at 17.1 µM, percent relative to cAMP agonist control], Clc1cccc(Cc2c(-c3ccco3)nc3ccc(Br)cn23)c1 2.6% [at 17.1 µM, percent relative to cAMP agonist control], Fc1ccc(/C=C2\CCCC3=C2Nc2ncnn2C3c2ccc(F)cc2)cc1 (stereo not given) 4.94% [at 17.1 µM, percent relative to cAMP agonist control], Cc1ccc(-c2cc(C(=O)Nc3ccc(S(=O)(=O)Nc4onc(C)c4C)cc3)c3ccccc3n2)cc1 6.25% [at 17.1 µM, percent relative to cAMP agonist control], CC(C)C(CCNC(=O)CC(Cc1ccccc1)c1ccco1)c1ccco1 (stereo not given) 3.03% [at 17.1 µM, percent relative to cAMP agonist control], Cc1ccc(NC(=O)CN2C(=O)S/C(=C\c3cccn3-c3cccc(C(=O)O)c3)C2=O)cc1C 3.81% [at 17.1 µM, percent relative to cAMP agonist control], CCc1ccc2c(c1)NC(=O)C2(C)Cc1ccc(F)cc1 (stereo not given) 12.7% [at 17.1 µM, percent relative to cAMP agonist control], OC(CSc1ccccc1)CN1CCN(c2cccc(Cl)c2)CC1 (stereo not given) 5.38% [at 17.1 µM, percent relative to cAMP agonist control], O=S(=O)(NCC(c1cccnc1)N1CCN(c2ccccc2F)CC1)c1cccs1 (stereo not given) 0% [at 17.1 µM, percent relative to cAMP agonist control], O=C(CSc1ccc2ccccc2c1)Nc1ccc(S(=O)(=O)Nc2nccs2)cc1 0.22% [at 17.1 µM, percent relative to cAMP agonist control]
